PubChem BioAssay
Activity calls are given as the source filed them.

Columns and labels:
[1] = tested on: Human papillomavirus type 1a protein E7 (residues 44-93); test: small molecules binding HPV E7 44-93 – biochemical, small-molecule microarray, residues 44-93, 635 nm fluorescence, primary screen (AID 1108); conditions: fluorescence 635 nm, higher = more signal;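 further: E7 fragment applied at 1 µg/mL in TBST for 1 h at 4 C; score combines spot fluorescence with its signal to noise ratio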
[2] = hepatitis C replication reporter changes, two-sided – Huh7 cells, luciferase reporter, HCV replication inhibitor project, primary screen (AID 1109); conditions: Huh7 HCV replicon luciferase reporter, 48 h; higher = more signal;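 further: huh7 hepatoma cells harbouring a luciferase neomycin HCV replicon reporter; luciferase luminescence as measure of HCV replicon replication; test concentration not given here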
[3] = target: Left-right determination factor 2 (Homo sapiens) (UniProt O00292); test: small molecules binding LEFTY2 protein – biochemical, small-molecule microarray, 635 nm fluorescence scan, primary screen (AID 1110); conditions: higher = more signal
Sequence of Left-right determination factor 2 (Homo sapiens) (O00292 whole entry, looked up): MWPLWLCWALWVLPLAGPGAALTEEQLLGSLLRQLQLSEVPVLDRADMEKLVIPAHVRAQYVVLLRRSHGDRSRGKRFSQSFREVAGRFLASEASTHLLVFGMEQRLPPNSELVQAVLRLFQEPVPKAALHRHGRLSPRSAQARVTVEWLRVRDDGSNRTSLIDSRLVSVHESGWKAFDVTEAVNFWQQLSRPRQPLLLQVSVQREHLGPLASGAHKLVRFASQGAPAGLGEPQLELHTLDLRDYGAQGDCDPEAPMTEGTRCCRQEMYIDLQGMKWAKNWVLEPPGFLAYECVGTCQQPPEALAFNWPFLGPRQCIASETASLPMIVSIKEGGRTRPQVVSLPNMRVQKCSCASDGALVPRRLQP

[4] = target: Calmodulin-1 (Homo sapiens) (UniProt P0DP23); test: small molecules binding calmodulin-1 with EGTA – biochemical, small-molecule microarray, Cy5-labelled CALM1, profiling panel (AID 1111); conditions: Cy5-CALM1 binding fluorescence, higher = more signal;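 further: labelled calmodulin applied in Tris saline Tween buffer holding calcium plus EGTA and DTT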
[5] = target: Calmodulin-1 (Homo sapiens) (UniProt P0DP23); test: small molecules binding Ca-loaded calmodulin-1 – biochemical, small-molecule microarray, Cy5-labelled CALM1, plus calcium, artefact control for SMM control-protein annotation, profiling panel (AID 1112); conditions: Cy5-CALM1 binding fluorescence, higher = more signal;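 further: score merges spot fluorescence with signal to noise from triplicate slides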
[6] = probe aWnt5a binding to arrayed compounds – biochemical, biotinylated probe, 635/667 nm fluorescence, primary screen (AID 1113); conditions: small-molecule microarray, higher = more signal;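 further: score merges 667 nm fluorescence intensity with signal-to-noise per printed feature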
[7] = probe aShh binding to arrayed compounds – biochemical, biotinylated probe, 635/667 nm fluorescence, primary screen (AID 1114); conditions: small-molecule microarray, higher = more signal;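 further: probe is biotin-labelled aShh protein from a stem cell growth factor screen; measures binding of labelled protein to compounds printed on the slide; score merges feature fluorescence at 667 nm with signal-to-noise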
[8] = probe aNog binding to arrayed compounds – biochemical, biotinylated probe, 635/667 nm fluorescence, primary screen (AID 1115); conditions: small-molecule microarray, higher = more signal;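 further: probe is biotinylated aNog protein used at 0.15 µg/mL for 1 h at 4 C; z-score combines 667 nm fluorescence of each spot with its signal to noise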
[9] = target: Torsin-1A-interacting protein 1 (Homo sapiens) (UniProt Q5JTV8); test: compound microarray binding of lysate hLAP1 – cell lysate, small-molecule microarray, COS7 lysate, 635/667 nm fluorescence, primary screen (AID 1116); conditions: 635 nm fluorescence, higher = more signal
Sequence of Torsin-1A-interacting protein 1 (Homo sapiens) (Q5JTV8 whole entry, looked up): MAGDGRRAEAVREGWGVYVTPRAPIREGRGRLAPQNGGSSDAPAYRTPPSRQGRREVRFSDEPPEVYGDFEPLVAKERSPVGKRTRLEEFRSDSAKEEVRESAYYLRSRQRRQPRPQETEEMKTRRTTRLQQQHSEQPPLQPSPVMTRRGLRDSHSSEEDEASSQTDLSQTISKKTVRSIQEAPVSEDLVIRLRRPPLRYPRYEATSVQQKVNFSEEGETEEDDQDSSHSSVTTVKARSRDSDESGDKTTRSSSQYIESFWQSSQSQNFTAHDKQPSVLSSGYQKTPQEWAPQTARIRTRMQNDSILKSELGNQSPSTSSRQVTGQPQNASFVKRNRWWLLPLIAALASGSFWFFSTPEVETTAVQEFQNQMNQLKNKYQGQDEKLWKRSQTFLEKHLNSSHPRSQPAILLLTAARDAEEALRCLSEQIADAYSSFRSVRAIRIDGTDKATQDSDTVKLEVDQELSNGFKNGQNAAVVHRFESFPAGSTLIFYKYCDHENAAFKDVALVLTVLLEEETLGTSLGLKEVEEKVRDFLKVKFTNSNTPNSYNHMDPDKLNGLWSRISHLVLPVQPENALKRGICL

[10] = target: Alpha-bungarotoxin (Bungarus multicinctus) (UniProt P60615); test: compounds binding labelled alpha-BTX control protein – biochemical, small-molecule microarray, Alexa647 label, 635/667 nm fluorescence, artefact control for SMM control protein annotation, profiling panel (AID 1117); conditions: alpha-BTX-A647 binding fluorescence, higher = more signal
Sequence of Alpha-bungarotoxin (Bungarus multicinctus) (P60615 whole entry, looked up): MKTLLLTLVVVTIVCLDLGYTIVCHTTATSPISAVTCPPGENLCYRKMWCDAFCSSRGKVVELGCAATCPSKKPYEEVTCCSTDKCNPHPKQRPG

Albumin (Bos taurus) = Albumin (Bos taurus) (UniProt P02769); test: compounds binding labelled BSA control protein – biochemical, small-molecule microarray, Alexa647 label, 635/667 nm fluorescence, artefact control for SMM control protein annotation, profiling panel (AID 1118); conditions: BSA-A647 binding, fluorescence 635 nm, higher = more signal;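 further: score merges 667 nm emission intensity and signal-to-noise per printed compound spot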
Sequence of Albumin (Bos taurus) (P02769 whole entry, looked up): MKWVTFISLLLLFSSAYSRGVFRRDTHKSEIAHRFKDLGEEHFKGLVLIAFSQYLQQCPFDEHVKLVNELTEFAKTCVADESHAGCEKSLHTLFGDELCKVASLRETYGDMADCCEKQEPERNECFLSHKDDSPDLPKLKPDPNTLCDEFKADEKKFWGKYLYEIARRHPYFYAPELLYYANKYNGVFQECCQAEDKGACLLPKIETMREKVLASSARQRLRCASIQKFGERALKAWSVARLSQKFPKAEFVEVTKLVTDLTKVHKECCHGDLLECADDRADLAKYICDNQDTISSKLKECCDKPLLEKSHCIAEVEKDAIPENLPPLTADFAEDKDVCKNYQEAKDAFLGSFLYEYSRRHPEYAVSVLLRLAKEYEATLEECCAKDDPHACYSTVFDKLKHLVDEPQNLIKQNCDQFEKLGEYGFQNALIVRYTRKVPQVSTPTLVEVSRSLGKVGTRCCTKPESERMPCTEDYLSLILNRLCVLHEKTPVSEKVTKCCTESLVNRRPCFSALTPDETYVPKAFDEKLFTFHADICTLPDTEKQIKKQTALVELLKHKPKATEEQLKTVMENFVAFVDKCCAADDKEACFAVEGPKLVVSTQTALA

[11] = probe aXIP binding to arrayed compounds – biochemical, NeuroSMM set, 635/667 nm fluorescence, primary screen (AID 1119); conditions: small-molecule microarray, higher = more signal, called active from +8 up or from −8 down;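 further: probe is the protein aXip251-270 applied at 1 µg/mL to compound-printed slides; binding of probe to printed compounds measured as 667 nm fluorescence plus signal to noise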
[12] = probe aNOTCH3 binding on compound microarray – biochemical, small-molecule microarray, 635/667 nm fluorescence, primary screen (AID 1120); conditions: higher = more signal;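 further: probe is a biotin-tagged antibody raised against NOTCH3 rather than NOTCH3 protein; score merges spot fluorescence near 667 nm with spot signal to noise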
[13] = probe aNOTCH2 binding on compound microarray – biochemical, small-molecule microarray, 635/667 nm fluorescence, primary screen (AID 1121); conditions: higher = more signal;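 further: score merges feature fluorescence read at 667 nm with its signal to noise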
[14] = target: Carbonic anhydrase 2 (Homo sapiens) (UniProt P00918); test: compounds binding carbonic anhydrase 2 – biochemical, small-molecule microarray, Alexa647-labelled CAII, profiling panel (AID 1122); conditions: CAII-A647 binding fluorescence, higher = more signal
[15] = COS7 lysate on small-molecule microarray, probe aHis, 635 nm (AID 1123); conditions: COS7 cell lysate, fluorescence, higher = more signal;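 further: z-score combines 667nm fluorescence intensity with signal-to-noise per printed compound spot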
[16] = probe aLAP1 signal on lysate-treated microarray – cell lysate, small-molecule microarray, COS7 lysate, primary screen (AID 1124); conditions: probe aLAP1, fluorescence, higher = more signal;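 further: lysate comes from COS7 cells expressing LAP1 and is applied at 0.3 µg/mL; score merges spot fluorescence near 667 nm with signal-to-noise over triplicate slides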
Sam68 (KHDRBS1) = test: compounds binding KHDRBS1 protein – biochemical, small-molecule microarray, 635 nm fluorescence, primary screen (AID 1125); conditions: higher = more signal;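 further: score merges 667 nm channel intensity with signal to noise over triplicate slides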
[17] = tested on: Chordin-like protein 2 (CHRDL2); test: compounds binding chordin-like 2 – biochemical, small-molecule microarray, 635 nm fluorescence, primary screen (AID 1126); conditions: fluorescence 635 nm, higher = more signal;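 further: printed compound slides probed with Chrdl2 protein at 4 µg/mL for 1 h at 4 C; score merges 667 nm emission intensity with signal to noise over three replicate slides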
[18] = target: Concanavalin-A (Canavalia ensiformis) (UniProt P02866); test: compounds binding concanavalin A lectin – biochemical, small-molecule microarray, Alexa647 label, 635 nm, artefact control for SMM control protein annotation, primary screen (AID 1127); conditions: ConA-A647 binding fluorescence, higher = more signal;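 further: z combines 667 nm emission intensity with signal-to-noise across three replicate slides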
Sequence of Concanavalin-A (Canavalia ensiformis) (P02866 whole entry, looked up): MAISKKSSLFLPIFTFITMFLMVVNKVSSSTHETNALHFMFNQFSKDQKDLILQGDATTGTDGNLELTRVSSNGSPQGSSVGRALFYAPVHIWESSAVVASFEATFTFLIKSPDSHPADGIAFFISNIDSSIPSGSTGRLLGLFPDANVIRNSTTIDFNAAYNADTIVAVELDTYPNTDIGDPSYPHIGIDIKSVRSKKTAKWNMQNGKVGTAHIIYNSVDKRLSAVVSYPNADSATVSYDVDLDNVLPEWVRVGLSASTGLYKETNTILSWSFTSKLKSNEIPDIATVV

Row | SMILES | composite z-score [1] | z-score [2] | composite z-score [3] | composite z-score [4] | composite z-score [5] | composite z-score [6] | composite z-score [7] | composite z-score [8] | composite z-score [9] | composite z-score [10] | composite z-score (Albumin (Bos taurus)) | composite Z-score [11] | composite z-score [12] | composite z-score [13] | composite z-score [14] | composite z-score [15] | composite z-score [16] | composite z-score (Sam68 (KHDRBS1)) | composite z-score [17] | composite z-score [18]
1 | COC(=O)[C@@]1(Cc2ccccc2)[C@H]2c3cc(C(=O)N(C)C)n(Cc4ccc(O)c(OC)c4)c3C[C@H]2CN1C(=O)c1ccccc1 | 1.45 | -2.56 | -0.276 | 1.46 | 1.17 | 0.75 | 0.16 | -0.322 | 0.141 | 0.245 | 0.955 | 0.403 (inactive) | 0.808 | -0.246 | 0.759 | 2.17 | 0.091 | 0.507 | -0.629 | 1.1
2 | C=C(COC)/C(=C/C[C@@H](OC(=O)c1ccncc1)c1cccc(OCCO)c1)c1cc(C(=O)OC)ccc1OC | 0.755 | -4.4 | 0.872 | -0.134 | -0.698 | 0.115 | 0.0048 | -0.483 | 0.567 | 0.243 | -0.431 | 0.135 (inactive) | 0.0297 | -0.147 | 0.646 | -0.0596 | 0.996 | 1.24 | 0.699 | 0.206
3 | C=C(C(=O)CC[C@H](OC(=O)c1cccnc1)c1ccc(OCCO)cc1)C(C)C | 1.33 | -3.29 | 0.242 | 0.098 | -1.01 | -0.0704 | -0.142 | -0.196 | 1.68 | 1.11 | 0.335 | -0.496 (inactive) | 0.0571 | -0.105 | 0.695 | 0.706 | 0.296 | 1.13 | 0.274 | 1.12
4 | C[N+](C)(C)CCCC[C@@H]1NC(=O)[C@@H]2C[C@H](C(=O)NCCCCCNC(=O)CS)[C@H](c3cccc(OCCO)c3)N2C1=O | 0.911 | -0.193 | 0.0926 | -0.0534 | 0.581 | -0.0478 | 0.151 | 0.0197 | -0.034 | 0.568 | 0.666 | 0.0831 (inactive) | 0.0287 | -0.0662 | 0.399 | 0.46 | -0.343 | 0.765 | 0.361 | 0.88
5 | O=C1NC(=O)C2C1C=CC(C(O)c1ccc(-c3ccccc3)s1)N2Nc1ccccn1 (stereo not given) | -1.13 | -0.684 | 0.18 | 0.0183 | 0.0403 | 0.0746 | -0.0961 | -0.0545 | 2.8 | 0.435 | 0.781 | -1.39 (inactive) | -0.115 | 0.11 | 0.91 | 0.978 | 1.22 | 0.105 | 0.398 | 0.83
6 | C=CCN1C(=O)[C@@]2(O[C@@H](CCO)[C@H]([Si](C)(C)c3ccc(OC)cc3)[C@H]2C)c2cc(NC(=O)[C@H](C)O)ccc21 | 1.37 | -3.03 | 0.256 | 0.929 | -0.377 | 0.0279 | 0.0639 | -0.21 | 1.2 | 0.175 | 0.489 | 0.0001 (inactive) | -0.0343 | -0.126 | 0.63 | 1.68 | 0.231 | 1.31 | -0.0585 | 0.584
7 | O=C1N(CCS(=O)(=O)c2ccccc2)c2ccccc2[C@H]2OC(c3ccc(OCCCO)cc3)=N[C@@]12CCS(=O)(=O)c1ccccc1 | 1.13 | 0.208 | 0.98 | 0.589 | 0.362 | 0.385 | 0.359 | 1.29 | 0.475 | 0.96 | -1.18 | 1.11 (inactive) | 0.674 | 0.445 | 0.352 | 2.82 | 0.226 | 1.29 | 1.07 | 1.16
8 | COc1ccc([Si](C)(C)[C@H]2[C@H](CC(=O)N3CCC[C@H]3CO)O[C@@]3(C(=O)N(Cc4ccc(N5C(=O)c6cccc7cccc5c67)cc4)c4ccccc43)[C@@H]2C)cc1 | 1.14 | -1.96 | 0.758 | 0.325 | -0.544 | -0.0944 | 0.151 | 0.473 | 0.585 | 2.05 | 0.121 | 0.829 (inactive) | 0.171 | -0.146 | 0.409 | 1.23 | 0.206 | 1.29 | 0.634 | 1.13
9 | COC(=O)[C@@]1(Cc2ccc(OC)cc2)[C@H]2c3cc(C(=O)N4CCCC4)n(CCF)c3C[C@H]2CN1C(=O)c1ccccc1 | 0.632 | -1.27 | -0.191 | 2.03 | 0.77 | 1.34 | 2.55 | 3.06 | 1.19 | 1.04 | 0.978 | 0.573 (inactive) | 1.97 | 1.15 | 0.755 | 3.15 | 0.478 | 0.757 | -0.258 | 0.99
10 | [N-]=[N+]=Nc1ccccc1[C@@H]1OC(c2ccc(OCCCO)cc2)=N[C@]1(CCS(=O)(=O)c1ccccc1)C(=O)NCc1ccccc1 | 1.41 | 0.0858 | 0.343 | 2.03 | 0.603 | 0.0338 | 0.0469 | 1.6 | 2.15 | 1.9 | 0.976 | 1.08 (inactive) | 0.752 | 0.38 | 0.749 | 2.86 | 0.48 | 1.29 | -0.612 | 1.11
11 | COc1cc2c(cc1OC)CN(C(=O)[C@@H]1[C@H]3C(=O)O[C@H](c4ccccc4)[C@H](c4ccccc4)N3[C@H](c3ccc(O)cc3)[C@@]13C(=O)Nc1ccc(C#CCNC(N)=O)cc13)CC2 | 0.762 | -0.126 | 0.382 | 0.186 | -0.0936 | -0.0367 | 0.0062 | -0.115 | 0.0623 | 0.469 | 0.0738 | 0.507 (inactive) | 0.114 | -0.182 | -0.0348 | 0.276 | 1.06 | 0.425 | 0.498 | 0.826
